PubChem BioAssay (NCATS)
Records with an inconclusive call do not appear. Calls of active or inactive are those of the source. Calls follow the shape of the dose curve; as a rule, active = well fitted curve in the direction sought with a large enough effect; inconclusive = small, poorly fitted or top-dose-only effect, or another doubt; inactive = no such curve, though single readings can be large; an effect the other way counts as inactive or inconclusive. Where a SMILES comes first, the peptide text is derived from it.

Tests used:
CRL-7250 = normal cell line; assay: Cytotoxic Profiling of Annotated Libraries Using Quantitative High-Throughput Screening (AID 1296008); conditions: Five cell lines viability, CellTiter-Glo ATP luminescence, 48-72 h; max response: active compounds read low; also: nearly all actives have a fitted effect of over 60% in size; as to max response: % is scaled to controls: 0 for no effect and ±100 for the full control effect
In short: (§1)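 Compounds were pin-transferred onto cells and incubated 48 or 72 hr at 37 degree Celsius, 95% humidity. CellTiter-Glo was added, plates sat 10 min at room temperature, then ATP-coupled luminescence was imaged as the viability read-out.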

HEK293 = assay: as above; conditions: Five cell lines viability, CellTiter-Glo ATP luminescence, 48-72 h; max response: active compounds read low
In short: as §1

HaCat [1] = assay: as above; conditions: Five cell lines viability, CellTiter-Glo ATP luminescence, 48-72 h; max response: active compounds read low
In short: as §1

KB-3-1 = assay: as above; conditions: Five cell lines viability, CellTiter-Glo ATP luminescence, 48-72 h; max response: active compounds read low
In short: as §1

NIH3T3 [2] = assay: as above; conditions: Five cell lines viability, CellTiter-Glo ATP luminescence, 48-72 h; max response: active compounds read low
In short: as §1

HACAT [3] = assay: qHTS assay to identify novel small-molecules to repurpose for Merkel cell carcinoma treatment (AID 1296009); conditions: MCC and control cell lines, CellTiter-Glo viability, 72 h; at 44.8 µM (top of the series) unless noted; also: nearly all actives have a fitted effect of over 60% in size
In short: (§2)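 Luminescence from CellTiter-Glo, read 10 min after addition at room temperature, reported viability following a 72 hr, 37 degree celsius treatment with NPC or MIPE compounds in titration; values normalized to plate controls.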

C33A = assay: Primary qHTS to identify gynecologic anti-cancer compounds using libraries of approved drugs and bioactive compounds (AID 1345084); conditions: Gynecologic cancer cell panel viability, ATPlite luminescence, 48 h; series mostly up to 57.5 µM; also: % is scaled to controls: 0 for no effect and ±100 for the full control effect; nearly all actives have a fitted effect of over 55% in size
In short: (§3)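 In this quantitative HTS, cell killing is estimated from loss of ATP-dependent luciferase light. Cells see five compound concentrations over a 48 h exposure.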

CAOV3 = assay: as above; conditions: Gynecologic cancer cell panel viability, ATPlite luminescence, 48 h; series mostly up to 57.5 µM
In short: as §3

CASKI = assay: as above; conditions: Gynecologic cancer cell panel viability, ATPlite luminescence, 48 h; series mostly up to 57.5 µM
In short: as §3

Es-2 = assay: as above; conditions: Gynecologic cancer cell panel viability, ATPlite luminescence, 48 h; series mostly up to 57.5 µM
In short: as §3

HeLa = assay: as above; conditions: Gynecologic cancer cell panel viability, ATPlite luminescence, 48 h; series mostly up to 57.5 µM
In short: as §3

Hek293T = assay: as above; conditions: Gynecologic cancer cell panel viability, ATPlite luminescence, 48 h, control line for the selectivity index; series mostly up to 57.5 µM
In short: as §3

JEG-3 = assay: as above; conditions: Gynecologic cancer cell panel viability, ATPlite luminescence, 48 h; series mostly up to 57.5 µM
In short: as §3

OV90 = assay: as above; conditions: Gynecologic cancer cell panel viability, ATPlite luminescence, 48 h; series mostly up to 57.5 µM
In short: as §3

NIH3T3 [4] = assay: qHTS assay to identify novel small-molecules to repurpose for Merkel cell carcinoma treatment (AID 1296009); conditions: MCC and control cell lines, CellTiter-Glo viability, 72 h; at 44.8 µM (top of the series) unless noted; also: nearly all actives have a fitted effect of over 60% in size
In short: as §2

CC1(C)COC(=O)[C@@H]1O[C@@H]1O[C@H](CO)[C@@H](O)[C@H](O)[C@H]1O
inactive: max response (CRL-7250) 4.71% | max response (HEK293) 0.945% | outcome (HaCat [1]) | outcome (KB-3-1) | max response (NIH3T3 [2]) 0.729% | outcome (HACAT [3]) | Potency (C33A) | Potency (CAOV3) | outcome (CASKI) | Potency (Es-2) | Potency (HeLa) | Potency (Hek293T) | Potency (JEG-3) | Potency (OV90)

CC1=C2C[C@@]3(C)[C@@H](CCC[C@@H]3C)C[C@@]2(O)OC1=O
inactive: outcome (CRL-7250) | max response (HEK293) -2.55% | outcome (HaCat [1]) | max response (KB-3-1) 8.04% | outcome (NIH3T3 [2]) | outcome (HACAT [3]) | outcome (NIH3T3 [4]) | Potency (C33A) | outcome (CASKI) | Potency (Es-2) | Potency (HeLa) | Potency (Hek293T) | Potency (JEG-3) | Potency (OV90)

CC1(C(=O)O)CCCC2(C)C3CC4C5CC3(CCC12)CC45C (stereo not drawn)
inactive: max response (CRL-7250) -3.47% | max response (HEK293) 2.22% | outcome (HaCat [1]) | max response (KB-3-1) 4.9% | max response (NIH3T3 [2]) -21.3% | outcome (HACAT [3]) | Potency (C33A) | Potency (CAOV3) | outcome (CASKI) | Potency (Es-2) | Potency (HeLa) | Potency (Hek293T) | Potency (JEG-3) | Potency (OV90)

COc1cccc(CN(C(=O)CC(C)(C)C)C2CC(C(=O)N3CCNCC3)N(Cc3ccc4c(c3)OCO4)C2)c1 (stereo not drawn)
inactive: max response (CRL-7250) -4.46% | max response (HEK293) -17.6% | outcome (HaCat [1]) | outcome (KB-3-1) | outcome (NIH3T3 [2]) | outcome (HACAT [3]) | outcome (NIH3T3 [4]) | Potency (C33A) | outcome (CASKI) | Potency (Es-2) | Potency (HeLa) | Potency (Hek293T) | Potency (JEG-3) | Potency (OV90)

C/C=C(/C)C(=O)OC1CC(C)(C)CC2C3=CCC4C5(C)CCC(OC6OC(C)C(OC7OC(C(=O)O)C(O)C(OC8OC(CO)C(O)C(O)C8OC8OC(CO)C(O)C(O)C8O)C7O)C(O)C6O)C(C)(C)C5CCC4(C)C3(C)C(OC(=O)/C=C/C=C/C=C/CCC)C(OC(C)=O)C12CO (stereo not drawn)
inactive: max response (CRL-7250) 3.68% | max response (HEK293) 2.77% | outcome (HaCat [1]) | outcome (KB-3-1) | outcome (NIH3T3 [2]) | outcome (HACAT [3]) inactive [at 9.27 µM] | outcome (NIH3T3 [4]) inactive [at 9.27 µM] | activity change, negative = cytotoxicity (C33A) -5.83% [at 6.55 µM] | activity change, negative = cytotoxicity (CASKI) -6.51% [at 6.55 µM] | activity change, negative = cytotoxicity (Es-2) 13.9% [at 6.55 µM] | activity change, negative = cytotoxicity (HeLa) 0% [at 6.55 µM] | activity change, negative = cytotoxicity (Hek293T) -3.11% [at 6.55 µM] | activity change, negative = cytotoxicity (JEG-3) -5.73% [at 6.55 µM] | activity change, negative = cytotoxicity (OV90) -14.1% [at 6.55 µM]

N#CN1CCC[C@@H](n2nc(-c3ccc(Oc4ccc(F)cc4F)cc3)c(C(N)=O)c2N)C1
inactive: max response (CRL-7250) -1.33% | max response (HEK293) -4.05% | outcome (HaCat [1]) | outcome (KB-3-1) | max response (NIH3T3 [2]) 1.04% | outcome (HACAT [3]) | Potency (C33A) | Potency (CAOV3) | outcome (CASKI) | Potency (Es-2) | Potency (HeLa) | Potency (Hek293T) | Potency (JEG-3) | Potency (OV90)

COc1ccc(/C=C/C(N)=O)cc1OC
inactive: outcome (CRL-7250) | max response (HEK293) 3.65% | outcome (HaCat [1]) | outcome (KB-3-1) | max response (NIH3T3 [2]) 3.68% | outcome (HACAT [3]) | Potency (C33A) | Potency (CAOV3) | outcome (CASKI) | Potency (Es-2) | Potency (HeLa) | Potency (Hek293T) | Potency (JEG-3) | Potency (OV90)

CC1(C(=O)O)CCCC2(C)C3CCC4CC3(CCC12)CC4(O)CO (stereo not drawn)
inactive: max response (CRL-7250) 1.56% | max response (HEK293) -16.5% | outcome (HaCat [1]) | max response (KB-3-1) 5.7% | max response (NIH3T3 [2]) 0.753% | outcome (HACAT [3]) | Potency (C33A) | Potency (CAOV3) | outcome (CASKI) | Potency (Es-2) | Potency (HeLa) | Potency (Hek293T) | Potency (JEG-3) | Potency (OV90)

CN(C)c1ccc(C2O[C@@H](c3ccccc3)C[C@H](c3ccccc3)O2)cc1 (stereo partly drawn)
inactive: outcome (CRL-7250) | max response (HEK293) -10.1% | outcome (HaCat [1]) | outcome (KB-3-1) | max response (NIH3T3 [2]) 4.55% | outcome (HACAT [3]) | Potency (C33A) | Potency (CAOV3) | outcome (CASKI) | Potency (Es-2) | Potency (HeLa) | Potency (Hek293T) | Potency (JEG-3) | Potency (OV90)

CSCC[C@H](NC(=O)[C@H](CO)NC(=O)[C@H](CCC(=O)O)NC(C)=O)C(=O)N[C@H](C=O)CC(=O)O (Ac-ESMD-aldehyde)
inactive: max response (CRL-7250) 3.88% | max response (HEK293) 0.953% | outcome (HaCat [1]) | max response (KB-3-1) 2.69% | max response (NIH3T3 [2]) -20.7% | outcome (HACAT [3]) inactive [at 9.27 µM] | activity change, negative = cytotoxicity (C33A) 13.1% [at 11.6 µM] | activity change, negative = cytotoxicity (CAOV3) 15.6% [at 11.6 µM] | activity change, negative = cytotoxicity (CASKI) 18.4% [at 11.6 µM] | activity change, negative = cytotoxicity (Es-2) 5.54% [at 11.6 µM] | activity change, negative = cytotoxicity (HeLa) 13.1% [at 11.6 µM] | activity change, negative = cytotoxicity (Hek293T) 8.08% [at 11.6 µM] | activity change, negative = cytotoxicity (JEG-3) 19.7% [at 11.6 µM] | activity change, negative = cytotoxicity (OV90) -2.74% [at 11.6 µM]

Cc1ncc([N+](=O)[O-])n1C[C@H](O)CN1CCOCC1
inactive: outcome (CRL-7250) | max response (HEK293) 2.87% | outcome (HaCat [1]) | outcome (KB-3-1) | max response (NIH3T3 [2]) -3.55% | outcome (HACAT [3]) | Potency (C33A) | Potency (CAOV3) | outcome (CASKI) | Potency (Es-2) | Potency (HeLa) | Potency (Hek293T) | Potency (JEG-3) | Potency (OV90)

COc1ccc(C(=O)CC(=O)O)c2c1C=CC(C)(C)O2
inactive: outcome (CRL-7250) | max response (HEK293) -7.49% | outcome (HaCat [1]) | max response (KB-3-1) 7.77% | max response (NIH3T3 [2]) -1.38% | outcome (HACAT [3]) | Potency (C33A) | Potency (CAOV3) | outcome (CASKI) | Potency (Es-2) | Potency (HeLa) | Potency (Hek293T) | Potency (JEG-3) | Potency (OV90)
